Assay outcomes deposited in PubChem by National Center for Advancing Translational Sciences (NCATS).
Rows were chosen to be rich in hits. Some 7.3% of all compounds tested hit in one or more screens of this group.
VACV Venus inh: vaccinia inhibition (Venus reporter) | AID 720580 | Potency, µM (titrated, usually from 36.5 µM), without a hit: at the top dose activity change, negative = inhibition, most hits filed as inhibitors | Vaccinia virus Venus reporter expression, fluorescence | 330,000 compounds, 0.46% hits; calls by dose curve; tested in A549 cells; also: potency is read from the fitted curve at half-maximal effect; nearly all actives have a fitted effect of over 30% in size
HCMV antiviral: inhibitors of human cytomegalovirus; HFF cells, HCMV-luciferase reporter, 72 h; active compounds read low; activity change, negative = inhibition, % at 57.5 µM; 410,000 compounds, 4.5% hits; AID 1259415; in the data active = activity change below about -60%; inconclusive = no clear call, values can overlap the other calls; inactive = above about -39%
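HFF cells seeded 16 h at 37C, treated with compounds, infected with luciferase-reporter HCMV at MOI 1 PFU/cell; luciferase read at 72 h post infection, normalized to buffer-only and Salinomycin controls.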
HCV inhibitor: HCV inhibition; Potency, µM (titrated, usually from 41.8 µM), for inactives: at the highest dose activity change, negative = inhibition, most hits filed as inhibitors; 340,000 compounds, 3.4% hits; Huh7.5.1 HCVcc-Cre infection, luciferase reporter, 44 h; AID 651820; active = well fitted inhibition curve with a large enough effect; inconclusive = small, poorly fitted or top-dose-only effect, or another doubt; inactive = no such curve, though single readings can be large or run the other way; also: potency is read from the fitted curve at half-maximal effect
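After 44 h co-culture of compound, cells and HCVcc-Cre (~0.5 moi), substrate is added for 15 min at room temperature and luciferase measured over 15 sec. Cells were seeded at 1,000/well and pre-cultured 4 h.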
Vaccinia mCherry: vaccinia inhibition (mCherry reporter). Vaccinia virus mCherry reporter infection, fluorescence. Potency, µM (series often up to 36.5 µM), without a hit: at the highest dose activity change, negative = inhibition, usual class: inhibitors. 310,000 compounds, 0.63% hits. AID 720579; calls by dose curve; tested in A549 cells; also: potency is read from the fitted curve at half-maximal effect; nearly all actives have a fitted effect of over 35% in size
FMDV inh: blocks foot and mouth disease virus | FMDV antiviral cell-based qHTS | Potency, µM (highest dose often 57.9 µM), inactives show top-dose activity change, negative = inhibition, most hits filed as inhibitors | 410,000 compounds, 1.2% hits; calls by dose curve; tested in HEK293T cells; also: read-out not given here; potency is read from the fitted curve at half-maximal effect; nearly all actives have a fitted effect of over 45% in size
An asterisk follows results filed as active; i = inactive; ? = inconclusive; . = not tested or not shown; [ ] = dose if it differs, or a comment. % is scaled to controls: 0 for no effect and ±100 for the full control effect.

SMILES | VACV Venus inh | HCMV antiviral | HCV inhibitor | Vaccinia mCherry | FMDV inh
CCOC(=O)/C(=N\Nc1ccccc1[N+](=O)[O-])c1csc(N)n1 | ? | -65* | ? | -24% | -31%
COc1ccc(N(C(=O)c2snc(C(N)=O)c2N)C(C(=O)NC2CCCC2)c2ccc3ncccc3c2)cc1 (stereo not drawn) | -11% | -89* | ? | -5% | -17%
O[C@H]1CN(Cc2cccs2)[C@@H](c2ccccc2)C[C@@H]1n1cc(-c2ccc(F)cc2)nn1 | -17% | -19 | . | i | -14%
CCOc1ccc(-c2nc(N)ncc2Oc2ccc(OC)cc2)c(O)c1 | -19% | -20 | 14µM* | ? | -14%
Cc1ccc(C(=O)NCCc2c[nH]c3ccccc23)s1 | -24% | 28 | ? | -16% | 0%
COc1ccc(Cl)cc1NC(=O)NCCn1c(=O)oc2ccc(C)cc21 | -8% | -22 | . | i | 1%
CC(C)CC(OC(=O)c1ccc(Cl)nc1)C(=O)NC1CCCC1 (stereo not drawn) | -5% | 18 | 4% | -17% | 19%
Cc1cc(NC(=O)CSc2nnc(-c3ccccc3F)n2N)no1 | 1% | -2 | 9% | -1% | -18%
CCOc1ccccc1N1Cc2cc(C)c(C)cc2C1 | -9% | 3 | ? | -21% | 1%
CCOc1ccc2nc(NC(=O)C3CCCN(S(=O)(=O)c4c(C)noc4C)C3)sc2c1 (stereo not drawn) | ? | -21 | 11µM* | ? | ?
CCOC(=O)C1(CC2CCCCO2)CCN(Cc2cc3ccccc3[nH]2)CC1 (stereo not drawn) | ? | -27 | ? | 2.5µM* | -23%
CCc1ccc(N2NC(=O)/C(=C/C=C/c3ccco3)C2=O)cc1 | 1% | 6 | 7% | -15% | -2%
[N-]=[N+]=NC1C[C@H](n2ccc(=O)[nH]c2=O)O[C@@H]1CO (stereo partly drawn) | -7% | -66* | 3%[8.37 µM] | -10% | -19%
C/C(=N\NC(=O)C1COc2ccccc2O1)c1cccs1 (stereo not drawn) | -11% | -60* | -2% | -14% | .
Cc1ccc(C23CC4CC(CC(CN)(C4)C2)C3)cc1 | ? | -22 | ? | ? | ?
COc1cc(CNCc2cc3cc(C)ccc3nc2-c2ccc(F)cc2)cc(OC)c1OC | 2% | . | . | -5% | 8%
COc1cc(C(=O)OCC(=O)Nc2ccc(SC(F)F)cc2)cc(OC)c1OC | -22% | 14 | ? | -7% | 35µM*
CCOc1ccc(C(=O)Nc2ccc(S(=O)(=O)N(Cc3ccccc3)c3ccccc3)cc2)cc1 | -27%[7.34 µM] | -61* | . | -23%[7.34 µM] | -12%
COc1ccc(CN2C(=O)CN(C3CCCCCC3)C(=O)C2c2ccc(F)cc2)cc1 (stereo not drawn) | . | -7 | ? | . | 13%
Clc1ccc(-c2cc(-c3nnc4n3CCCCC4)c3ccccc3n2)cc1 | -10% | -72* | 11% | -16% | ?
N#C/C(=C\c1c(Oc2ccc(Cl)cc2)nc2ccccn2c1=O)C(=O)NC1CCS(=O)(=O)C1 (stereo not drawn) | -9% | 23 | -28% | -10% | 20µM*
COc1ccccc1-c1csc(C(NC(C)=O)c2ccccc2)n1 (stereo not drawn) | -16% | -79* | . | i | -12%
Cc1ccc2nc(SCC(=O)c3c(C)[nH]c4ccccc34)[nH]c2c1 | -26% | ? | -7% | -4% | 29%
COc1cc2c(cc1OC)-c1c(OC)c(OC)cc3c1[C@H](C2)[N+](C)(C)CC3 | -4% | -74* | ? | i | ?
CN(C)c1ccc(C(CNC(=O)c2ccc(C(C)(C)C)cc2)N2CCCC2)cc1 (stereo not drawn) | -27% | ? | . | -22% | -21%
SMILES | VACV Venus inh | HCMV antiviral | HCV inhibitor | Vaccinia mCherry | FMDV inh
Cc1cc(NC(=O)c2cn(C3CCCCC3)c(=O)c3c2c2ccccc2n3C)no1 | -21% | 97 | 11µM* | -17% | ?
COc1ccc(-c2cc(C3CCN(c4ccc(C(C)=O)cc4[N+](=O)[O-])CC3)[nH]n2)cc1 | . | -98* | 11µM* | . | 18µM*
O=C(CC1(CC2=NS(=O)(=O)c3ccccc3N2)CCCC1)NCCc1ccccc1 | -21% | -68* | ? | i | -2%
CC(=O)Nc1ccc(NC(=O)c2cc([N+](=O)[O-])cc([N+](=O)[O-])c2)cc1 | -10% | -29 | -1% | -30% | -11%
CC(C)(C)Nc1ncnc2sc(-c3ccccc3)cc12 | . | -73* | ? | . | ?
COc1c(O)ccc(C2NC(=O)NC(C)=C2C(=O)Nc2ccccc2C)c1[N+](=O)[O-] (stereo not drawn) | 8% | -63* | 7% | -6% | 5%
COc1ccc(OCc2nc(N)nc(Nc3ccccc3OC)n2)cc1 | 1% | ? | 14µM* | -2% | 15%
Cn1c(=O)c2c(nc(NC(Cc3ccccc3)C(=O)O)n2Cc2ccccc2)n(C)c1=O (stereo not drawn) | -8% | -30 | -6% | . | -21%
CCOC(=O)CC1(O)CSc2nc(N)cc(=O)n21 (stereo not drawn) | . | -77* | . | . | .
Cc1cc(C)n2nc(SCC(=O)NC3CCCCC3C)nc2n1 (stereo not drawn) | . | -31 | 17% | . | 2%
O=C(CC1(O)C(=O)Nc2cc(Cl)cc(Cl)c21)c1ccncc1 (stereo not drawn) | . | 39 | 11µM* | . | -30%
O=C(Cc1ccccc1[N+](=O)[O-])c1ccccc1[N+](=O)[O-] | . | -14 | . | . | .
CCn1c2c(c3cc(Cl)ccc31)CCCC2=O | -19% | 43 | ? | ? | 0%
O=[N+]([O-])c1cc(S(=O)(=O)NCCN2CCOCC2)ccc1Sc1nnnn1-c1ccccc1 | ? | -89* | ? | ? | ?
CCOC(=O)C1=CCN(S(=O)(=O)c2ccccc2F)C1c1ccc(Br)cc1 (stereo not drawn) | . | -16 | . | . | .
CN1C(=O)c2ccccc2Sc2ccc(NC(=O)Nc3ccccc3F)cc21 | -14% | -2 | . | -14% | 3%
CN(C)CCN(C)Cc1c2ccccc2c(CN(C)CCN(C)C)c2ccccc12 | -27% | ? | 4µM* | -13% | -5%
Cc1cccc(C(=O)NNC(=O)c2ccc(S(=O)(=O)N3CCOCC3)cc2)c1 | -23% | -75* | 18% | -7% | -3%
CCOC(=O)n1c(=O)n(Cc2ccccc2)c2ccccc21 | -17% | ? | 24% | i | -11%
O=C(Nc1ccc(Nc2cccnc2)cc1)c1c[nH]c2ccccc12 | . | -27 | . | . | .
COc1ccc(-n2ncc3c(SCC(=O)N4CCN(c5ccccc5OC)CC4)ncnc32)cc1 | . | -14 | 13µM* | . | -10%
O=C1C(Cl)=C(NCCN2CCOCC2)C(=O)c2ncccc21 | . | . | . | . | 16µM*
COc1cccc(CNC(=O)CSC2=Nc3ccccc3C3=NC(C)C(=O)N23)c1OC (stereo not drawn) | -1% | 7 | . | -16% | -10%
CC(C)N(C)c1ncnc2c1ncn2[C@H]1CN(Cc2ccc(Cl)cc2)C[C@@H](CO)O1 | 3% | 36 | . | -2% | -18%
Cn1c(=O)c2c(nc(NCCc3ccccc3)n2Cc2ccc(F)cc2)n(C)c1=O | ? | -24 | ? | ? | ?
CN1CCN(C2Cc3ccc(F)cc3Sc3cc(F)c(Cl)cc32)CC1 (stereo not drawn) | ? | -95* | ? | ? | 2%
CCCc1cc(OC)c2c(c1)OCO2 | -11% | . | . | -18% | -4%
COc1cc2c(cc1NC(=S)Nc1cccc(C(F)(F)F)c1)oc1ccccc12 | -23% | -21 | 10µM* | ? | -6%
Cc1ccc(/C=C2/Sc3ccccc3N(CC(=O)NCC3CCCO3)C2=O)cc1 (stereo not drawn) | -9%[7.34 µM] | . | ? | -18%[7.34 µM] | -18%
